Several values for one entry are separate records, joined by “and”; a condition that tells them apart may be missing. Identical values can stand only once. About 11,000 (3.5%) of roughly 310,000 compounds were called active. Inconclusive results (about 4%) are left out. No cut-off for these calls is given here. Only a selection was taken, and actives are over-represented in it overall.
Each compound was assayed against T1, 4'-phosphopantetheinyl transferase ffp (Bacillus subtilis) (UniProt Q9F4F7) (assay: qHTS Assay for Inhibitors of Bacillus subtilis Sfp phosphopantetheinyl transferase (PPTase).).
T1 sequence (whole entry): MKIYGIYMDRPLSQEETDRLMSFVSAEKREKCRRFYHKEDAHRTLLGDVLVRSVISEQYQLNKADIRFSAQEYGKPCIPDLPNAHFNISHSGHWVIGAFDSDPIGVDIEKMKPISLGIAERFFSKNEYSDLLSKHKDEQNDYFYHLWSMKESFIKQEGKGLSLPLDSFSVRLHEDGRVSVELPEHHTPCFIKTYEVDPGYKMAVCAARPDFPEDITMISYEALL
Format: functional
`N[C@H](CCC(=O)O)C(=O)O` was tested, and the Potency was 44.7 µM (active) and 56.2 µM (active). For `N[C@@H](CCC(=O)O)C(=O)O`, the Potency was 50.1 µM (active).

— ChEMBL document CHEMBL1201862, “PubChem BioAssay data set” (2004)
